From PubChem BioAssay
Calls of active or inactive are those of the source. Unless noted, the rule behind the calls is not given here.

What was measured:
[1] = system: Wnt5a (protein binding on small-molecule microarray); test: small molecules binding Wnt5a protein – biophysical, small-molecule microarray, 635/667 nm fluorescence, primary screen (AID 1142); details: 635 nm fluorescence, higher = more signal;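 note: fluorescence read at 667 nm with signal to noise per printed feature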
[2] = ATP-based viability of Huh7 replicon cells – cell-based, CellTiter-Glo luminescence, basal, 48 h, cytotoxicity control for HCV replication inhibitor project, primary screen (AID 1143); details: higher = more signal, called active from +8 up or from −8 down;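 note: Huh7 hepatoma cells carrying a hepatitis C replication reporter with no stimulus; test concentration not given here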
[3] = Pseudomonas biofilm growth suppression – PAO1 strain, BacTiter-Glo luminescence, LB-PBS, primary screen (AID 1144); details: P. aeruginosa PAO1 biofilm, 12 h, higher = more signal
[4] = basal CRE-LacZ reporter activity in PC12 – cell-based, unstimulated, primary screen (AID 1145); details: no forskolin, luminescence, 4.5 h, higher = more signal, called active from +8 up or from −8 down
[5] = forskolin-driven CRE-LacZ activity in PC12 – cell-based, CRE-LacZ reporter, forskolin-stimulated, primary screen (AID 1146); details: luminescence, 4.5 h, higher = more signal, called active from +8 up or from −8 down;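 note: PC12 cells with 6xCRE LacZ reporter stimulated by forskolin 10 µM; beta-galactosidase reporter signal reflecting CREB driven transcription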
[6] = target: Streptavidin (Streptomyces avidinii) (UniProt P22629); test: compounds binding control protein streptavidin – biophysical, small-molecule microarray, 635/667 nm fluorescence, artefact control for SMM compound annotation, primary screen (AID 1147); details: higher = more signal;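 note: signal reflects streptavidin binding to arrayed compounds as a control protein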
Sequence of Streptavidin (Streptomyces avidinii) (P22629 whole entry, looked up): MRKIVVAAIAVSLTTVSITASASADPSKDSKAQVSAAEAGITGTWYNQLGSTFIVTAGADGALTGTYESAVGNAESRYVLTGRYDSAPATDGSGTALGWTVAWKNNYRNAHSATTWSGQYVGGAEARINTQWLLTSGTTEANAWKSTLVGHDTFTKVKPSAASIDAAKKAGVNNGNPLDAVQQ

[7] = probe aInhba binding on compound microarray – biochemical, small-molecule microarray, 635/667 nm fluorescence, primary screen (AID 1148); details: higher = more signal;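 note: score merges 667nm spot fluorescence with signal-to-noise for antibody binding to printed compounds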
[8] = target: Torsin-1A (Homo sapiens) (UniProt O14656); test: TOR1A wild-type binding on microarray – cell lysate, small-molecule microarray, lysate, 635/667 nm, primary screen (AID 1149); details: COS7 hTOR1A-WT lysate, 635 nm fluorescence, higher = more signal
Sequence of Torsin-1A (Homo sapiens) (O14656 whole entry, looked up): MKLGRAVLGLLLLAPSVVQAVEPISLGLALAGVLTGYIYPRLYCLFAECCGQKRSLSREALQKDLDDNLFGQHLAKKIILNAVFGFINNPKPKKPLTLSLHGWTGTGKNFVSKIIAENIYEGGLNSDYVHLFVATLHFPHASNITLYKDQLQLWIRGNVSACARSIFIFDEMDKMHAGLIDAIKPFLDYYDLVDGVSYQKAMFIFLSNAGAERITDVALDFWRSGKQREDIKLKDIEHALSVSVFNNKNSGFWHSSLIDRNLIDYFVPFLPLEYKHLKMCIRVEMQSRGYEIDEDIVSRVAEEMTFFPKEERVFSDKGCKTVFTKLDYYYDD

[9] = target: Torsin-1A (Homo sapiens) (UniProt O14656); test: torsin A mutant lysate binding on microarrays – cell lysate, small-molecule microarray, COS7 lysate, 635/667 nm fluorescence, primary screen (AID 1150); details: COS7 hTOR1A mutant lysate, 635 nm fluorescence, higher = more signal;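 note: score pools 667 nm emission and signal to noise measuring lysate protein binding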
[10] = system: Sonic hedgehog protein (Shh); test: Sonic hedgehog microarray binding compounds – biochemical, small-molecule microarray, 635/667 nm fluorescence, primary screen (AID 1151); details: 635 nm fluorescence, higher = more signal;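 note: Shh protein binding to compounds spotted on small-molecule microarray slides; score combines spot fluorescence intensity with signal-to-noise across triplicate slides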
[11] = optical density shifts of acrAB sulA E. coli – strain DRC41, OD650, 48 h, E. coli filamentation inducer project, primary screen (AID 1152); details: higher = more signal, called active from +8 up or from −8 down;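 note: E. coli MC1000 strain DRC41 lacking acrAB efflux pump and sulA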
[12] = probe aLefty1 binding on compound microarray – biochemical, small-molecule microarray, 635/667 nm fluorescence, primary screen (AID 1153); details: higher = more signal;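 note: score merges spot fluorescence with signal-to-noise ratio from the scanned slide images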
[13] = plasmodial surface anion channel blockers, osmotic lysis – cell-based, P. falciparum Indochina, OD700, 1 h, primary screen (AID 1154); details: P. falciparum Indochina infected RBC osmotic lysis, higher = more signal, called active from +8 up or from −8 down
[14] = plasmodial surface anion channel blockers, osmotic lysis – cell-based, P. falciparum Indochina, OD700, 2 h, primary screen (AID 1155);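 note: lysis reports solute entry through the parasite surface anion channel PSAC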; details: P. falciparum Indochina infected erythrocytes, higher = more signal, called active from +8 up or from −8 down
[15] = changes in parasitized red cell lysis, either direction – P. falciparum Indochina, OD700, 3 h, PSAC antagonist project, primary screen (AID 1156); details: P. falciparum-infected erythrocytes, osmotic lysis, higher = more signal, called active from +8 up or from −8 down
[16] = plasmodial surface anion channel blockers, osmotic lysis – cell-based, P. falciparum Indochina, OD700, 18 h, primary screen (AID 1157); details: P. falciparum Indochina infected erythrocytes, osmotic lysis OD700, 18 h; higher = more signal, called active from +8 up or from −8 down
[17] = S6 kinase pathway phospho-S6 level changes – cell-based, A549, cytoblot, luminescence, serum-stimulated, primary screen (AID 1158); details: 5 h, higher = more signal;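 note: serum-stimulated A549 lung adenocarcinoma cells; signal is phosphorylated S6 detected by cytoblot immunostaining with HRP secondary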
[18] = target: NADPH oxidase 2 (Homo sapiens) (UniProt P04839); test: compounds shifting NOX2 Amplex Red fluorescence – cell-based, HEK293-NOX2, PMA-stimulated, NOX inhibitor project, primary screen (AID 1159); details: 45 min, higher = more signal, called active from +8 up or from −8 down; note: test concentration not given here
Sequence of NADPH oxidase 2 (Homo sapiens) (P04839 whole entry, looked up): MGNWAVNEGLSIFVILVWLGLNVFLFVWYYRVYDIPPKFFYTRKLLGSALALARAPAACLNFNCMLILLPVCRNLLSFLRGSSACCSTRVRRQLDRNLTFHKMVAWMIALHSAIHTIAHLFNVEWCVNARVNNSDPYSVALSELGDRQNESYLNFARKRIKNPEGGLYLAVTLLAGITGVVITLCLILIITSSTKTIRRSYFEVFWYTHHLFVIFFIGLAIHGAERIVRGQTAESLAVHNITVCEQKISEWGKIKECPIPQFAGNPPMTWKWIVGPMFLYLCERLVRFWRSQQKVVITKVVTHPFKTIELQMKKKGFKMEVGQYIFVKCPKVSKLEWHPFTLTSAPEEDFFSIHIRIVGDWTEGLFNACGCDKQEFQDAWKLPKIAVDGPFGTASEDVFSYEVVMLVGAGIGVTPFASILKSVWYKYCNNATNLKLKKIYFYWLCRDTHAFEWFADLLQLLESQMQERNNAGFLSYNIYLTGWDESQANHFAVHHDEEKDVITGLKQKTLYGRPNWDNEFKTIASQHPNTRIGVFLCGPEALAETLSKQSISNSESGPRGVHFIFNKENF

[19] = target: NADPH oxidase 4 (Homo sapiens) (UniProt Q9NPH5); test: compounds shifting NOX4 Amplex Red fluorescence – cell-based, HEK293-NOX4, tetracycline-induced, NOX inhibitor project, primary screen (AID 1160); details: HEK293-NOX4, Amplex Red H2O2 fluorescence, 45 min; higher = more signal, called active from +8 up or from −8 down
Sequence of NADPH oxidase 4 (Homo sapiens) (Q9NPH5 whole entry, looked up): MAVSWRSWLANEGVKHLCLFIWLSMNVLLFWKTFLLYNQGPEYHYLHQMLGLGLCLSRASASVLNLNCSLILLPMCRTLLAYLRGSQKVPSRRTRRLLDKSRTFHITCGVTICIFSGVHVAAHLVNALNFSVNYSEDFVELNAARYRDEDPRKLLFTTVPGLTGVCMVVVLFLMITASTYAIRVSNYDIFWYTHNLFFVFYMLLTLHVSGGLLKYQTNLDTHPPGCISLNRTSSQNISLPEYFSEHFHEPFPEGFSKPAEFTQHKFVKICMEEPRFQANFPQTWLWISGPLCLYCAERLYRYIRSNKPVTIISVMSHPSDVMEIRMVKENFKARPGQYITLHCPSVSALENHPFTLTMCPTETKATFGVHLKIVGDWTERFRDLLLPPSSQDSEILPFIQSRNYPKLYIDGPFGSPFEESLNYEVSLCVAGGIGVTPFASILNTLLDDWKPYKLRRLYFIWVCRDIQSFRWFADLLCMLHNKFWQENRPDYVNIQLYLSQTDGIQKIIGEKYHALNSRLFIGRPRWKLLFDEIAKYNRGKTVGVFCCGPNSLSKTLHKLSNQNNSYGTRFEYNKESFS

[20] = target: NADPH oxidase 5 (Homo sapiens) (UniProt Q96PH1); test: compounds shifting NOX5 Amplex Red fluorescence – cell-based, HEK293-NOX5, NOX inhibitor project, primary screen (AID 1161); details: HEK293-NOX5, ionomycin, 45 min, higher = more signal
Sequence of NADPH oxidase 5 (Homo sapiens) (Q96PH1 whole entry, looked up): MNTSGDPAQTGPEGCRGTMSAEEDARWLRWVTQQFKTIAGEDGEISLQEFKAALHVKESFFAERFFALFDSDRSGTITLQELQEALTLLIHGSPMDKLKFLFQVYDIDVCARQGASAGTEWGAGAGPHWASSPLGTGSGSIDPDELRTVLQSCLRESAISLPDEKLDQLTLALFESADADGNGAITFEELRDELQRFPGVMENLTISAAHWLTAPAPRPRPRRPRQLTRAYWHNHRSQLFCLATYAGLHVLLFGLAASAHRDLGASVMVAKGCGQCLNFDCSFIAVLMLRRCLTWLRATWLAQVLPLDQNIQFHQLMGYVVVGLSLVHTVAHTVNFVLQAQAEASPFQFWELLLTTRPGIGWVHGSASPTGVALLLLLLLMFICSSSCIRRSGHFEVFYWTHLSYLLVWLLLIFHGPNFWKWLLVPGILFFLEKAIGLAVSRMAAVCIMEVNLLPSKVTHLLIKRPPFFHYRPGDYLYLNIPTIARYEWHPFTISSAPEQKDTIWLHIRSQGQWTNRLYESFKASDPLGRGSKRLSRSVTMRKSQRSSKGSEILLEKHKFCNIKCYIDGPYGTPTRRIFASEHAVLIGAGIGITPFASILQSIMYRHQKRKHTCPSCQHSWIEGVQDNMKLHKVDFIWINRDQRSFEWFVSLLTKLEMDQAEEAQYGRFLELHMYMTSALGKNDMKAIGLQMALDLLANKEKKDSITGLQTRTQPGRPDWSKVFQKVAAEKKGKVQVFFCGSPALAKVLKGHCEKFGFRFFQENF

For `C=CC[C@@]12N=C(c3ccc(OCCCO)cc3)O[C@@H]1c1ccccc1N(CCC)C2=O`, the composite z-score [1] was 0.318, the z-score [2] was -4.06 (inactive) and the z-score [3] was -1.29 (inactive). For the same molecule, the z-score [4] was 0.69 (inactive), the z-score [5] was -0.707 (inactive) and the composite z-score [6] was -0.0328. The composite z-score [7] was -0.0185, the composite z-score [8] was -0.1 and the composite z-score [9] was 0.204. The composite z-score [10] was 1.84, the z-score [11] was 1.39 (inactive) and the composite z-score [12] was 0.568. For the same molecule, the z-score [13] was 35.3 (active), the z-score [14] was 36.6 (active) and the z-score [15] was 1.75 (inactive). For the same molecule, the z-score [16] was 6.24 (inactive), the z-score [17] was 0.697 and the z-score [18] was -3.4 (inactive). The z-score [19] was -0.215 (inactive) and the z-score [20] was -1.75.

In the case of `Cc1ccc(S[C@]2(C(=O)NCC(F)(F)F)CC(=O)N(Cc3ccccc3C(F)(F)F)[C@@H]2c2ccc(CO)cc2)cc1`, the composite z-score [1] is reported as -0.186, the z-score [2] is reported as 0.518 (inactive) and the z-score [3] is reported as 0.0205 (inactive). For the same molecule, the z-score [4] was -0.349 (inactive), the z-score [5] was -0.163 (inactive) and the composite z-score [6] was -1. It also gave a composite z-score [7] of -0.179, a composite z-score [8] of -1.23 and a composite z-score [9] of 0.0748. For the same molecule, the composite z-score [10] was -0.972, the z-score [11] was -0.262 (inactive) and the composite z-score [12] was 0.007. The z-score [13] was 1.4 (inactive), the z-score [14] was -0.107 (inactive) and the z-score [15] was -0.142 (inactive). For the same molecule, the z-score [16] was 0.135 (inactive), the z-score [17] was -0.0621 and the z-score [18] was -2.02 (inactive). The z-score [19] was 0.426 (inactive) and the z-score [20] was -0.0735.

For `O=C(NCc1ccccc1)[C@@H]1c2ccccc2C(=O)N(Cc2cc(C(F)(F)F)cc(C(F)(F)F)c2)[C@H]1c1ccc(CO)cc1`, the composite z-score [1] was 0.145, the z-score [2] was -1.69 (inactive) and the z-score [3] was -1.69 (inactive). The z-score [4] was 0.0387 (inactive), the z-score [5] was 0.119 (inactive) and the composite z-score [6] was 0.556. The composite z-score [7] was -0.0405, the composite z-score [8] was -0.137 and the composite z-score [9] was 0.759. The composite z-score [10] was 1.93, the z-score [11] was -0.0343 (inactive) and the composite z-score [12] was 0.0004. The z-score [13] was 2.87 (inactive), the z-score [14] was 0.55 (inactive) and the z-score [15] was 2.48 (inactive). The z-score [16] was 0.352 (inactive), the z-score [17] was -0.0959 and the z-score [18] was 0.736 (inactive). The z-score [19] was 0.284 (inactive) and the z-score [20] was 1.52.

For `O=C(N1CCOCC1)[C@@]1(Cc2ccccc2)COC(c2ccc(OCCCO)cc2)=N1`, the composite z-score [1] was 0.242, the z-score [2] was -5.19 (inactive) and the z-score [3] was -0.446 (inactive). The z-score [4] was 0.484 (inactive), the z-score [5] was -2.35 (inactive) and the composite z-score [6] was 0.647. For the same molecule, the composite z-score [7] was 0.0422, the composite z-score [8] was 0.315 and the composite z-score [9] was 1.02. For the same molecule, the composite z-score [10] was -1.05, the z-score [11] was 2.51 (inactive) and the composite z-score [12] was -0.132. The z-score [13] was 12 (active), the z-score [14] was 0.653 (inactive) and the z-score [15] was 0.929 (inactive). For the same molecule, the z-score [16] was -0.269 (inactive), the z-score [17] was 1.66 and the z-score [18] was -2.33 (inactive). The z-score [19] was 0.642 (inactive) and the z-score [20] was -1.51.

With `CC(C)NC(=O)[C@@H]1c2ccccc2C(=O)N(Cc2ccc(OC(F)(F)F)cc2)[C@H]1c1ccc(CO)cc1` the composite z-score [1] was 0.663, the z-score [2] was -1.54 (inactive) and the z-score [3] was -0.294 (inactive). For the same molecule, the z-score [4] was -0.0243 (inactive), the z-score [5] was 0.442 (inactive) and the composite z-score [6] was 0.201. For the same molecule, the composite z-score [7] was 0.618, the composite z-score [8] was 1.12 and the composite z-score [9] was 0.39. The composite z-score [10] was 1.81, the z-score [11] was -0.376 (inactive) and the composite z-score [12] was 1.24. For the same molecule, the z-score [13] was 2.18 (inactive), the z-score [14] was -0.0655 (inactive) and the z-score [15] was 2.65 (inactive). The z-score [16] was 0.179 (inactive), the z-score [17] was -0.065 and the z-score [18] was 0.412 (inactive). The z-score [19] was -0.27 (inactive) and the z-score [20] was 1.87.

For `CN(C)CCCC[C@@H]1NC(=O)[C@@H]2C[C@H](C(=O)NCCCCCCNC(=O)CS)[C@H](c3ccc(O)cc3)N2C1=O`, the composite z-score [1] was 0.412, the z-score [2] was -0.211 (inactive) and the z-score [3] was -0.525 (inactive). The z-score [4] was 0.549 (inactive), the z-score [5] was 0.375 (inactive) and the composite z-score [6] was -0.406. The composite z-score [7] was 0.257, the composite z-score [8] was 0.71 and the composite z-score [9] was 0.702. The composite z-score [10] was 1.62, the z-score [11] was -1.05 (inactive) and the composite z-score [12] was 0.0013. For the same molecule, the z-score [13] was 1.19 (inactive), the z-score [14] was 0.284 (inactive) and the z-score [15] was -1.22 (inactive). The z-score [16] was 0.0814 (inactive), the z-score [17] was 0.58 and the z-score [18] was 0.559 (inactive). For the same molecule, the z-score [19] was 0.781 (inactive) and the z-score [20] was 0.873.

For `O=C1c2ccccc2[C@@]2(Cc3ccccc3N(Cc3ccccc3)C2=O)[C@H](c2ccc(CO)cc2)N1Cc1ccccc1Cl`, the composite z-score [1] was -0.131, the z-score [2] was -1.35 (inactive) and the z-score [3] was -1.09 (inactive). The z-score [4] was -0.322 (inactive), the z-score [5] was 0.164 (inactive) and the composite z-score [6] was -0.463. It also gave a composite z-score [7] of -0.13, a composite z-score [8] of -1.29 and a composite z-score [9] of 0.454. For the same molecule, the composite z-score [10] was -0.971, the z-score [11] was -0.29 (inactive) and the composite z-score [12] was -0.0479. For the same molecule, the z-score [13] was 0.705 (inactive), the z-score [14] was 0.387 (inactive) and the z-score [15] was -0.113 (inactive). The z-score [16] was 0.18 (inactive), the z-score [17] was 0.272 and the z-score [18] was -0.534 (inactive). For the same molecule, the z-score [19] was -0.644 (inactive) and the z-score [20] was -1.11.

In the case of `COc1ccc(C(=O)Nc2ccc(CN3C(=O)[C@@]4(O[C@@H](CCn5cc(CCO)nn5)[C@H]([Si](C)(C)c5ccc(OC)cc5)[C@H]4C)c4ccccc43)cc2)cc1`, the composite z-score [1] is reported as 0.236, the z-score [2] is reported as -7.97 (inactive) and the z-score [3] is reported as 0.173 (inactive). For the same molecule, the z-score [4] was 6.94 (inactive), the z-score [5] was -0.632 (inactive) and the composite z-score [6] was 0.421. The composite z-score [7] was -0.0791, the composite z-score [8] was 0.671 and the composite z-score [9] was 0.411. For the same molecule, the composite z-score [10] was 1.4, the z-score [11] was -2.53 (inactive) and the composite z-score [12] was 0.232. The z-score [13] was 27.6 (active), the z-score [14] was 16.4 (active) and the z-score [15] was 2.35 (inactive). The z-score [16] was 1.43 (inactive), the z-score [17] was -0.368 and the z-score [18] was -1.81 (inactive). The z-score [19] was 0.515 (inactive) and the z-score [20] was 3.12.

For `COC(=O)C1=CC(CCCO)=CC(c2cccs2)N(Cc2cc3c(cc2Br)OCO3)C=C1C(=O)OC` (stereo not given), the composite z-score [1] was 0.46, the z-score [2] was -1.96 (inactive) and the z-score [3] was 0.587 (inactive). For the same molecule, the z-score [4] was 0.326 (inactive), the z-score [5] was 0.458 (inactive) and the composite z-score [6] was 1.99. The composite z-score [7] was 0.0659, the composite z-score [8] was 0.565 and the composite z-score [9] was 1.12. For the same molecule, the composite z-score [10] was 0.322, the z-score [11] was 0.801 (inactive) and the composite z-score [12] was -0.0629. For the same molecule, the z-score [13] was 5.84 (inactive), the z-score [14] was 1.17 (inactive) and the z-score [15] was 0.277 (inactive). The z-score [16] was 0.621 (inactive), the z-score [17] was -0.176 and the z-score [18] was 1 (inactive). For the same molecule, the z-score [19] was -1.26 (inactive) and the z-score [20] was 1.05.
